# Substitutions are numbered along the chain they refer to. In all, about 5,800 sequences were measured (“enrichment r”: median about 0.54, highest 2% from about 16 on). Shown is part of a subset that was picked to be rich in the highest values.
# B1: ENSG00000087460:stop:overlap|stop_codon|ENSG00000087460|stop_codon|NA|stop_codon (ssRNA)
# RNA: GGGAGUUCUACAGUCCGACGAUCGAGGCGCCUUCGGCUCGGGCCAUGGCGCCCGGCGCCGGGGGCGCGAGGAGCGGCUCAUCUAGUCAGACCCCCCACCCCGCCACCGCCACCAGACACCACCAUCGCUGUGUAGUGUGCUGGCAACAGAGGAUUGAGCAUCA
# B2: chr1:45693489:45693605:+|CDS|ENSG00000159596|unk|FALSE|unique (ssRNA)
# RNA: GGGAGUUCUACAGUCCGACGAUCAAUCCCCUUCGUUGCUCCACCACUGGUCAUGCUGAUGACAAAAACUUAUAUUCCCAUAUUAGCUUUUACUCAGAUGGCUUAUGGAGCCAGUUUCCUAUCUUUCUUGGGUGGGAUCAGAUGCAACAGAGGAUUGAGCAUCA
# B3: chr1:17067390:17067767:-|3pUTR|ENSG00000117115|msi1|total|mutant (ssRNA)
# RNA: GGGAGUUCUACAGUCCGACGAUCCCCAACAUGCAAAGCCCACAUUUAAAGGCCAGCCUCUGCCCCUUCAGUGAUGCGCUCUUCCGAAAUGCCAGUCCACUAUAUUCAGAAAUCCGCAGGGCACAAAACUUCCAGCAAGUCACUCAACAGAGGAUUGAGCAUCA
# B4: chr10:32033860:32033975:-|CDS|ENSG00000170759|unk|total|mutant (ssRNA)
# RNA: GGGAGUUCUACAGUCCGACGAUCCACAGUGGAUAAAGAUAUUACUCUUACCAAUGAUAAACCAGCAACCGCAAUUGGAGUUACCGGAAAUUUUACUGAUGCUGAAAGAAGAAAGUGUGAAGAAGAAAUUGCUAAAUUAUACAACAACAGAGGAUUGAGCAUCA
# B5: chr5:171862525:171862626:-|3pUTR|ENSG00000072803|msi1|total|mutant (ssRNA)
# RNA: GGGAGUUCUACAGUCCGACGAUCGACAGUGCAUGGAAAGGACGUUGGCAUCCAAUUGGCACUCCUUCUCCCUUAUUCAAUAUCCGGUUUGAUUUGCCCUUCGCCAUUGUUUCCAAAGAUCAAGGAAUGUCAAUAACAUUUUAACAACAGAGGAUUGAGCAUCA
# B6: ENSG00000124766:be:win_751|CDS|ENSG00000124766|bound_else_gene|NA|bound_elsewhere_windowed (ssRNA)
# RNA: GGGAGUUCUACAGUCCGACGAUCGGCGCCGCCGCCGACCACCACUCGCUGUACAAGGCGCGGACUCCCAGCGCCUCGGCCUCCGCCUCCUCGGCAGCCUCGGCCUCCGCAGCGCUCGCGGCCCCGGGCAAGCACCUGGCGGAGCAACAGAGGAUUGAGCAUCA
# B7: chr18:35263486:35263657:-|CDS|ENSG00000186814|control|control|control (ssRNA)
# RNA: GGGAGUUCUACAGUCCGACGAUCGGAAAUGACAUCCACAGGAGCACUGAAGUCUCUGUCUCUGAAUAGCCCGGUGCAGCCCUUAGAGAACCAGUGCAAGACUGAGACUCAGGAGUCCCAGGCUUUCCAGGAGAGAGGUGAGAACAACAGAGGAUUGAGCAUCA
# B8: chr4:138169334:138169435:-|3pUTR|ENSG00000151012|msi1|total|mutant (ssRNA)
# RNA: GGGAGUUCUACAGUCCGACGAUCCCAUUUCACGCAGAAAAAAAGUCAGCCAGUAAUUAAGAAAAAAAGUGAUGGAGAUUAAGCCGUAUUUUGGCUUAUUUUCCGGACUCAUCAUGAGAAGACACAGUUCCUUUAAUCAGGAAACAACAGAGGAUUGAGCAUCA
# B9: chr4:138169334:138169435:-|3pUTR|ENSG00000151012|msi1|FALSE|unique (ssRNA)
# RNA: B8 RNA with C83U, C84A, C102U, C103A
# B10: chr17:5489330:5489445:+|CDS|ENSG00000167842|unk|FALSE|unique (ssRNA)
# RNA: GGGAGUUCUACAGUCCGACGAUCACGUUGACUUUCUUUGAUGAGCUUCAUAAUGUUGGCAGAGAUCAUGGGACUAGUGAUUUUAGGGAGAGUUUAGUAUCCCUGGUUCAGAACUCCAGAAAACUACAGAACAUUAGAGACAAUCAACAGAGGAUUGAGCAUCA
# B11: chr13:79312715:79312816:-|3pUTR|ENSG00000139746|unk|FALSE|unique (ssRNA)
# RNA: GGGAGUUCUACAGUCCGACGAUCCCUUGUGAUUUAUUAUAAUGUAGCAGCAUACUUAUAAAAGUGGUCUGUGCUGAGUCAGAUAGAGAGCCCAGCCCAUUAGAAACACAUCAUAAUUUAAGAAUAUGAUGCAGAAUGCCCUUACAACAGAGGAUUGAGCAUCA
# B12: chrX:155122998:155123099:+|3pUTR|ENSG00000185515|unk|FALSE|unique (ssRNA)
# RNA: GGGAGUUCUACAGUCCGACGAUCCUACAUACACACAAAUGAAUGCAUGUAAAAUCUGGUGAUACUGAAUAAAGUCUGUGGUCUAGAUAGCAGUAUAAUAUUAUUGUCAAUGUCUUGGAUGUGAAGUUGUGCUAUAGUUACAAACAACAGAGGAUUGAGCAUCA
# B13: chr13:79312715:79312816:-|3pUTR|ENSG00000139746|unk|total|mutant (ssRNA)
# RNA: B11 RNA with U44C, A45C, U83C, A84C, U100C, A101C
# B14: chr5:97028609:97028710:+|3pUTR|ENSG00000113441|msi1|total|mutant (ssRNA)
# RNA: GGGAGUUCUACAGUCCGACGAUCUUGCAAAAGCCAAGGUAAAGCCAGGAUCGCUGCCAAGUUGUUUGCACUCUUUGGAGUUCCCGUCCGCUCAGGGCCUGACUGUAUUUUUCAUCCAUCUUUUCUGAAGUGUCUUUGGGCAGUCAACAGAGGAUUGAGCAUCA
# Molecular target: MSI1 full-length (mouse, UniProt Q61474 1-362)
# Sequence (Q61474 whole entry): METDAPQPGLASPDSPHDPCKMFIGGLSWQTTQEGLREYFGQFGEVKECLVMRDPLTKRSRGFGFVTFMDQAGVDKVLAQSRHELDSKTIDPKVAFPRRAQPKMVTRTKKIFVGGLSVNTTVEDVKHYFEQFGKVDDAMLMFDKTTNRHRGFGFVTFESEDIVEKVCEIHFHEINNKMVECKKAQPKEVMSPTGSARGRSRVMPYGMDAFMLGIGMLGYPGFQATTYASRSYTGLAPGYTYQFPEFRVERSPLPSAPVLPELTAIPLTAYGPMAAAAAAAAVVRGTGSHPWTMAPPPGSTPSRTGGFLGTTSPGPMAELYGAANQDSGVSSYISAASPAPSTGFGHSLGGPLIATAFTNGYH
# Assay: nsRBNS (natural sequence RNA bind-n-seq); RBNS binding buffer (assumed for nsRBNS): 25 mM Tris pH 7.5, 150 mM KCl, 3 mM MgCl2, 0.01% Triton X-100, 500 ug/ml BSA, 20 U/ml SUPERase-In, 4 C; UNK is unkempt and MSI1 is Musashi-1; names of the RNAs are library labels; protein concentration not given here; high values mean tight binding
row,Binder,binding signal [enrichment R]
1,B1,0.204
2,B2,0.499
3,B3,0.72
4,B4,0.675
5,B5,0.579
6,B6,0.389
7,B7,0.496
8,B8,0.883
9,B9,19.3
10,B10,1.88
11,B11,17.8
12,B12,2.09
13,B13,1.96
14,B14,0.321
